T1: USP38, Q8NB14
T1 chain: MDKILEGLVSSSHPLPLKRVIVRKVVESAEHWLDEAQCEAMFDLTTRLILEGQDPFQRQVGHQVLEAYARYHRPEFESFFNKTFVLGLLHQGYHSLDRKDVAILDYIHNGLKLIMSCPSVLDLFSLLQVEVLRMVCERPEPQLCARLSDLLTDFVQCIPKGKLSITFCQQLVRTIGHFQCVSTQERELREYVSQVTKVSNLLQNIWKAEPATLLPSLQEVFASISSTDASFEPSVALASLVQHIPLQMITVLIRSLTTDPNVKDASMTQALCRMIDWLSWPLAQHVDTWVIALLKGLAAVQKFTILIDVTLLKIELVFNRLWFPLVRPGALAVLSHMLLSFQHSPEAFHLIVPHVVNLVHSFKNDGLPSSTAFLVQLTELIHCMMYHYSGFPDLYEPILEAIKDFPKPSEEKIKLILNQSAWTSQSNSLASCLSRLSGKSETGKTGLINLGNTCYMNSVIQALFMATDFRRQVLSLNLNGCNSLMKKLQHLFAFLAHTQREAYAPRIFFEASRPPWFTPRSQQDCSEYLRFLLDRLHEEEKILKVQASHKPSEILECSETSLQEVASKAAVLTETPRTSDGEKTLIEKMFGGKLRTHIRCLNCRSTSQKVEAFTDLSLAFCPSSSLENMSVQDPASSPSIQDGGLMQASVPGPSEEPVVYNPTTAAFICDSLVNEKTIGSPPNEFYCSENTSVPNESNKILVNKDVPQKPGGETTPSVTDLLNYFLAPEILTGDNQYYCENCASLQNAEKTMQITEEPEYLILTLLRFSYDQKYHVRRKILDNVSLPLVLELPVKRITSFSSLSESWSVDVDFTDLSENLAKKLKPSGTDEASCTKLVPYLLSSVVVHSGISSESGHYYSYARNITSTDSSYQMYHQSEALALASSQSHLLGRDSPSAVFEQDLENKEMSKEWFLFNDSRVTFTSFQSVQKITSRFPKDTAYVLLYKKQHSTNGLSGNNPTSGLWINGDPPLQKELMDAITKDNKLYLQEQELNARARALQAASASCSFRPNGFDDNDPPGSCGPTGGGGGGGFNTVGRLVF

B1: usp_38_diff_out_4_99_565 (protein)
chain: EKERMVEEVRRLTERARELLERARAAFELPPEERRRTAEELARELDELARRMGAIAFAARDSGDPELIKAVNEEADEFVDAYTEAATALNELRHLVLQEE
B2: usp_38_diff_out_4_99_566 (protein)
chain: MKEELVKKVKELKKKAEELKKKAEEAFKLDHEERKKVAEELEKELDEIAKEMGAIYFSARDSGDAELIKAVQKEADEFVDAYNEAATALNELRHLVLEEE
B3: usp_38_diff_out_4_99_568 (protein)
chain: MKEEKVKEVKELTERAKELLEKAKEAFELSHEERKKKAEELRKELDELAKRMGAIYFEARDSGDEELIEAVTEEADEFVDAYNEAAEALNLLEHEVLEEE
B4: usp_38_diff_out_4_99_569 (protein)
chain: EKEKKVKEVKKIKEKIEELLKEAEEAEKLSVEERRKKAEEIRKELDELAKKLGKLYFEARDSGDKELIEAVNKEADKAVDAYKEAATKLHELEAKVQEEE
B5: usp_38_diff_out_4_99_570 (protein)
chain: KKEELVERAKELKERAEELLKEAKKARELSTEERAKKAAEIDKELDELAKEMGEIYFEARDSGDEELIEAVTEVADEFVKAYEKAATELFELQAEVQEEQ
B6: usp_38_diff_out_4_99_571 (protein)
chain: EKEKIVEEVKKLKEEAEKLLKEAKEAKKLSTEERRKKAEEIRKKLDELAKEMGKLYFEARDSGDKELIEEVNKEADEFVDAYEKAATELFELEAEVEEEE
B7: usp_38_diff_out_4_99_572 (protein)
chain: EREEMVERMKELTERLKELTARAKAARALPPAERAAAAAALREELDRLAREAGEIYFRARDSGDKELIEEVGKVADEFVDAYLEAGTALNELEAEVDAAA
B8: usp_38_diff_out_4_99_573 (protein)
chain: KKEELVEEVKRLTEEVKEIKKEAEAAKSLPLEERRATAEELRRRLDELARRMGEIYFEARDSGDEELIEAVEEEADKFVDEYLKAGTALNELESEVLEAE
B9: usp_38_diff_out_4_99_574 (protein)
chain: EKEEKVKKAEEIAKKLEELLKEAKKARELSTEERRKKAEEIRKELDELAKELGKIYFEARDSGDKELIKEVEEVAKKAVDAYEKAATELFELEDEVQQEE
B10: usp_38_diff_out_4_99_575 (protein)
chain: EKEEMVERVKRLTEEVRRLLEEVEAARTLSPEERRALAERASAELDRLAEEMGKIYFEARDSGDKELIKAVTEAGDEFVDAYERAGLALAELRNEVDEES
B11: usp_38_diff_out_4_99_577 (protein)
chain: EKEKKVEEVKKIKEELKKLKEEAEAAKKLPLEERKKVAEELSKRLDELAKRLGKIYFEARDTGDKELIKAVTEEANKAVDEYLKAATALNELQSLVDEER
B12: usp_38_diff_out_4_99_578 (protein)
chain: EKEKKVEELKKLTEKAKELKKEAEAAKTLSLEERKKKAEELRKELDKIAEEAAKIYFEARESGDKELIEAVEKEAKKFVDAYLEAGTALNELQHEVDEAE
B13: usp_38_diff_out_4_99_579 (protein)
chain: EKEKMVERLKELTKRAERLREEAEAAFSLPLEERRELAERLREELDRLAEEAAEIYFEARDSGDEELIKAVEKEADKFVDAYLAAGTALNELEHLVLEEE
B14: usp_38_diff_out_4_99_580 (protein)
chain: EKEKKVKELKKLTEEAKKIKEEAEAAKSLPLEERKKKAEELRKRLDELAKRAAAIYFEARDSGDEELKKAVEEEADKFVDAYLEAGTALNELEHLVLEEE
B15: usp_38_diff_out_5_164_582 (protein)
chain: GVEEYLAEMEAIRDETIAKLDALLAEAKENPEKLDEYKKEITDTTNEAINRMTEVTTRALEEHPEKAEEILARYSELMDELLTHYNAVMEELEKLKEELE
B16: usp_38_diff_out_5_164_583 (protein)
chain: GVEEYLARLDAIKKETIEELDKLLEEAKKNPEKLEEYKKKITEITNKAINEMTKVTTEALEEFPEQAETILAHYSERIDELLKHYNEVMKELEKLKKELE

Target: T1, USP38, Q8NB14
Assay: median log2 fold change of GCK-ALFA target abundance (FLAG IP / Myc IP barcode read proportion) (log2 ratio); each designed protein is fused to an ALFA-tag nanobody in HEK293 cells to bring the named protein to FLAG-tagged glucokinase (GCK); Myc marks an untargeted standard; higher = target protein stabilised (more abundant)
Conditions: target protein: 3xFLAG-MCP-GCK-ALFA reporter; HEK293 landing pad (RPLP)
How it was run: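 Sequencing of reverse-transcribed, amplified circular RNA barcodes from anti-FLAG and anti-Myc immunoprecipitates provided the readout for an ALFA-nanobody-fused binder library recombined into HEK293 landing-pad cells. Those cells were induced with 2 μg mL^−1 doxycycline, transfected with a plasmid expressing a FLAG-tagged target and a Myc-tagged standard, and lysed after 48 h. Target abundance is the per-binder median log2 ratio of FLAG to Myc barcode read proportions. Only barcodes at a proportion of ≥10^−7 in both replicates and binders with ≥3 barcodes per replicate were kept, with a 10^−6 pseudocount added before the two replicates were pooled.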

| Binder | median log2 fold change |
| --- | --- |
| B1 | 0.126 |
| B2 | 0.0841 |
| B3 | -0.28 |
| B4 | -0.151 |
| B5 | -0.0709 |
| B6 | -0.355 |
| B7 | 0.235 |
| B8 | 0.007 |
| B9 | -0.356 |
| B10 | -0.45 |
| B11 | -0.345 |
| B12 | -0.163 |
| B13 | -0.154 |
| B14 | 0.145 |
| B15 | -0.0672 |
| B16 | 0.0633 |
